Data as given in ChEMBL document CHEMBL4513216, “Probing the Open Global Health Chemical Diversity Library for Multistage-Active Starting Points for Next-Generation Antimalarials” (ACS Infect Dis, 2020).
Screen size: about 65,000 compounds; about 2,100 (3.2%) showed an effect of 50% or more. The median lay at about -52%. Many of the other results were omitted from the sample, so strong results are more common in it than they were.

Tested on: Plasmodium falciparum
Test: Screen against P. falciparum Asexual Blood Stage (ABS), at 5uM
Type: functional, Dd2
Details: tested at 5 uM

Structure (SMILES)	INHIBITION
FC(F)(F)c1nc(C2CCNCC2)no1	-40.3%
Cc1noc(C)c1CN1C[C@@H]2COC[C@H](C(=O)N3CCCO3)[C@@H]2C1	-23.5%
CC(C)c1ocnc1C(=O)N1CCC2(CC1)OCCO2	-39.3%
CCOc1ccc(CN2CCCC(c3cc4ncccc4[nH]3)C2)cc1 (stereo not drawn)	85%
Cc1cc(CN2CCC(CNS(=O)(=O)c3ccc(Br)s3)CC2)c(C)o1	91.6%
COCCN1CCC2(COCc3cnc(N(C)C)nc32)C1 (stereo not drawn)	-35.3%
CN1CCN(S(=O)(=O)c2ccccc2)Cc2cccnc21	-41.3%
CCCN1CCN(Cc2nccn2CC)C(C)C1 (stereo not drawn)	-101%
O=C(NCc1ccccn1)[C@@]12CCO[C@@H]1CCN(C1CCCC1)C2	-21.2%
CC(=O)N1CCCC2(CN(Cc3ccncc3)CCO2)C1 (stereo not drawn)	-47.6%
CC(Cn1cncn1)NCCN1CCc2ccccc21 (stereo not drawn)	-71.4%
CNC(=O)[C@@]12CCCN(c3ncccn3)[C@@H]1CN(C)C2	-69.8%
CC(C)CN1CCC2(CCCNC2)C1=O (stereo not drawn)	10.8%
CC(C)N1CCC2(CCCNC2)C1=O (stereo not drawn)	25.4%
COCCNC(=O)c1cn(C(C)(C)C)c2ncccc12	-129%
Cc1cc(Oc2ccc(NC(=O)C3CC3)cc2)cc(C2CCNCC2)n1	87.8%
CC(NCC1CCN(CCO)CC1)c1ccc(C(F)(F)F)cc1 (stereo not drawn)	89.1%
COc1ccc(CNC(C)Cn2cccn2)cc1F (stereo not drawn)	-60.6%
Cc1nn(C)c(Oc2ccc(Cl)cc2)c1CN1CCC(CN)C1 (stereo not drawn)	92.8%
COc1c(C)cnc(CN(C)C2CCCCC2)c1C	76.7%
O=C(c1ccsc1)N1CCN2C[C@H](OCc3ccccn3)C[C@H]2C1	-131%

Structure (SMILES)	INHIBITION
O=C1CCSCC(C(=O)N2CCC3(CC2)OCCO3)N1 (stereo not drawn)	-78%
Cn1ccc(CN2CCCC23CCNCC3)n1	-53.7%
COCc1cn(C[C@H]2C[C@@H]3CCN2C[C@@H]3C(=O)N2CCOCC2)nn1	-65.4%
CCC/C=C/c1ccc(CN2CCN(C)CC2)cn1	0.24%
CC(C)=CCN1C[C@@H]2CC[C@H]1CN(C(=O)Cc1c(C)[nH]c(C)nc1=O)C2	-28.2%
CC(C)N1CCC2(CCN(C(=O)c3cccnc3)CC2)C1	5.83%
N#Cc1ccc(OC[C@]23COC[C@H]2CN(Cc2nccs2)C3)nc1	-22.3%
Cc1ccc(C(C)NCCc2nccn2Cc2ccccc2)o1 (stereo not drawn)	80.7%
COC(=O)c1cc(OCC2CCC2)cc(C(=O)N[C@@H]2CNCC[C@H]2O)c1	90.1%
O=C1Nc2ccccc2C12CCN(Cc1nccs1)CC2	-15.8%
Cc1cc(C)c(CNc2ncnc3c2cnn3C)c(=O)[nH]1	-55.6%
Fc1ccccc1CN1CCCC2(CCN(c3ncccn3)C2)C1 (stereo not drawn)	-15.8%
c1cc(COC[C@@]23CCC[C@@H]2CN(C2CCOCC2)C3)ccn1	-24.5%
CSc1cccc(CN(C)C(=O)c2cccc(C3CCCNC3)c2)c1 (stereo not drawn)	77.5%
CCn1ccnc1CN1CCCN(C(=O)Cc2csc(C)n2)CC1	-15.3%
CC(NCCc1nccn1Cc1ccccc1)c1ccsc1 (stereo not drawn)	83.5%
O=C(c1ccc[nH]1)N1CCCC2(CCCN2Cc2cccnc2)C1 (stereo not drawn)	-53.7%
Cc1ccccc1C1(CN)CCOCC1	36.4%
Cc1cc(C(C)NCCN2CCC(N(C)C)CC2)c(C)s1 (stereo not drawn)	81.6%
Cc1cc(CNC2(c3ccccc3)CCCCC2)on1	9.53%
Cc1c[nH]c(CN2CCC3(CCCN(Cc4ccc(F)c(F)c4)C3)C2)n1 (stereo not drawn)	80.3%

Structure (SMILES)	INHIBITION
COc1cc(OC)c(C2Nc3cc(Cl)ccc3C3=NCCN32)cc1OC (stereo not drawn)	81.7%
O=C1CO[C@@H]2CN(CC3CCOCC3)C[C@H]2N1Cc1ccncc1	-115%
CCOC(=O)CN1C[C@@H]2OCCN(c3ncc(F)cn3)[C@@H]2C1	-17.5%
Cc1cccc(CN2C(=O)C[C@@H]3[C@@H]2CCN3Cc2ccsc2)n1	-13%
Cc1cnc(N2CCC3(CC2)CN(Cc2cccs2)CCO3)nc1	-35.2%
Cc1nc(CO[C@@H]2CN(Cc3ccccn3)[C@@H]3COC[C@@H]32)cs1	-6.87%
CO[C@@H]1CCN(S(=O)(=O)N(C)C)[C@@H]2CN(Cc3cccnc3)C[C@@H]21	-88.2%
CCCN1CCC[C@]2(CCC(=O)N2Cc2ccncc2)[C@H]1CC	-97.5%
C1Cc2nc(CCNc3nc(C4CC4)nc4c3CCNCC4)sc2C1	78.5%
Cc1oncc1C(=O)N1CC[C@H]2[C@H]1CCN2Cc1ccccn1	-23.4%
O=S(=O)(NC[C@H]1C[C@@H]2CCN1C[C@@H]2CN1CCCC1)c1ccc(Cl)cc1	89.4%
CC(C)CCNc1c(C#N)c2c(c3nncn13)CN(C)CC2	-35.1%
O=C1[C@@H]2CCN(C3CCC3)C[C@@H]2OCCN1Cc1ccncc1	-35.3%
O=C1Nc2ccccc2CC12CCCN2Cc1cccnc1 (stereo not drawn)	-69.2%
Cc1ccccc1C1(C(=O)NCCN2CCC(C)CC2)CCOCC1	85.3%
O=S(=O)(c1cccnc1)N1C[C@@H]2COC[C@]2(CN2CCOCC2)C1	-111%
NCC1Cc2cc(-c3nccc(N4CCC(O)CC4)n3)cc(Cl)c2O1 (stereo not drawn)	80.6%
Clc1cccc(C2CCN(c3ncnc4c3CCNC4)C2)c1 (stereo not drawn)	79.6%
C[C@@H]1CN(C(=O)C2CCS(=O)(=O)CC2)CC[C@@]1(O)C1CCOCC1	71.2%
CN1CCN(Cc2cccc(C#N)c2)Cc2cccnc21	-71%
Cc1cc(N2CCN3CCCCC3C2)n2nc(C)c(C)c2n1 (stereo not drawn)	-76.1%
